Assay outcomes from PubChem BioAssay.
Sampled rows, rich in hits. Any-hit rate of the full collection: about 7.4%.
SMN2 splice enh: enhancers of SMN2 splice variant expression | HEK293 SMN2-luciferase splicing reporter, luminescence, 30-36 h | Potency, µM (titrated, usually from 46.1 µM), inactives show top-dose activity change, positive = activation, usual class: activators | hit rate 2.8% among 210,000 | AID 1458; further: % of control where 0% means no effect; nearly all actives have a fitted effect of over 55% in size
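HEK293 cells carry an SMN2 minigene-luciferase reporter in which exon 7 inclusion puts luciferase in frame. Cells were seeded at 2000 cells/well, attached for 10-12 hours, then exposed to compounds for 30-36 hours at 37C before ONE-Glo luminescence.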
FLuc modulator: inhibits or activates purified firefly luciferase, miR-21 counter-screen; P08659; purified FLuc, Km substrates, luminescence inhibition; Potency, µM (series often up to 57.5 µM), for inactives: top-dose activity change, negative = inhibition, most hits filed as inhibitors; hit rate 6.9% among 360,000; AID 588342;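 further: plate controls were vehicle for no effect and reference inhibitor for full effect; nearly all actives have a fitted effect of over 55% in size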
Target sequence (P08659 whole entry, looked up): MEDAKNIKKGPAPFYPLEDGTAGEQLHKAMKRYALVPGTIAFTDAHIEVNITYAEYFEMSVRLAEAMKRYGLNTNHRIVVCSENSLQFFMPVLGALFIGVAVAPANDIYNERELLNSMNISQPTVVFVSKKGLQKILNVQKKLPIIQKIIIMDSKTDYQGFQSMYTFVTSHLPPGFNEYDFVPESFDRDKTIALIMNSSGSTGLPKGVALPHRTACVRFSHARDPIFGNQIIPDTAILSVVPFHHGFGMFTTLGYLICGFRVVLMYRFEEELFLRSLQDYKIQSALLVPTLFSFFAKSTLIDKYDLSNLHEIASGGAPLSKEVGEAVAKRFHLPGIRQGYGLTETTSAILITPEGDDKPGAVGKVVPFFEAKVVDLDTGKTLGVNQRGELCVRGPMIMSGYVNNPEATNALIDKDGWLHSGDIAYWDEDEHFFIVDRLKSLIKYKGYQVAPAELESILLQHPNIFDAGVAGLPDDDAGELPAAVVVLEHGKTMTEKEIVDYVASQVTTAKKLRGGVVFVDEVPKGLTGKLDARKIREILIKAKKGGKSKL
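Purified P. pyralis luciferase, 10 nM final, with Km-level 10 uM D-luciferin and 10 uM ATP in 50 mM Tris acetate pH 7.5, 10 mM Mg acetate, 0.01% Tween-20, 0.05% BSA; 6-point qHTS titration about 60 µM downward; luminescence read.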
KinaseGlo FLuc: counter-screen: inhibitors of Kinase-Glo firefly luciferase | AID 1379 | Q27757 | Potency, µM (highest dose often 38.3 µM), for the others: top-dose activity change, negative = inhibition, hits mostly inhibitors | Kinase-Glo luciferase, ATP luminescence, 8 min | hit rate 0.28% among 200,000; further: on the % scale 0 is the no-effect control and ±100 the full control effect; nearly all actives have a fitted effect of over 60% in size
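Compounds were added to a substrate mix at pH 7.2 (50 mM imidazole, 10 uM ATP, within the enzyme's linear range), followed by Kinase-Glo detection reagent; luminescence was measured after 8 minutes at ambient temperature.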
NPC1 prom act: NPC1 promoter activation | Huh7 NPC1 promoter luciferase reporter, 24 h | Potency, µM (highest dose often 9.22 µM), for inactives: at the top dose activation, most hits filed as activators | hit rate 2.4% among 320,000 | AID 485313; further: % of control where 0% means no effect; nearly all actives have a fitted effect of over 60% in size
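Cells: Huh7 expressing luciferase under the NPC1 promoter, 1500/well. Seeded 2 h, compound added, incubated 24 h at 37 °C. Luciferase reagent, 10 min ambient, then luminescence.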
ELG1 genotox: induces genotoxicity in HEK293T cells with luciferase-tagged ELG1 | AID 504466 | hit rate 1.3% among 330,000 | HEK293T ELG1-luciferase reporter, luminescence, 16 h | Potency, µM (series often up to 46 µM), for inactives: at the top dose activity change, positive = activation, actives largely listed as activators; further: % of control where 0% means no effect; nearly all actives have a fitted effect of over 60% in size
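ELG1-luciferase HEK293T cells, 2,000/well; compound pinned in; 16 hr, 37 °C, 5% CO2; ONE-Glo, 30 min RT; luminescence on CCD imager.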
Rab9 prom act: activates the Rab9 promoter | Huh7 Rab9 promoter-luciferase reporter, luminescence, 24 h | AID 485297 | Potency, µM (titrated, usually from 9.22 µM), without a hit: at the highest dose activation, negative = inhibition, hits mostly activators | hit rate 2.8% among 320,000; further: % of control where 0% means no effect; nearly all actives have a fitted effect of over 60% in size
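Luminescence from Amplite-detected luciferase (10 minutes, ambient) reports Rab9 promoter activation. Before that, stable Rab9-luciferase Huh7 cells (1500/well, reduced-serum OP-MEM I plus 10% FBS) were exposed to compound for 24 hours at 37C.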
Starred values were filed as active, the others as inactive. The call rests on the fitted dose curve; in most records, active means well fitted curve in the direction sought with a large enough effect; inconclusive means small, poorly fitted or top-dose-only effect, or another doubt; inactive means no such curve, though single readings can be large; an effect the other way counts as inactive or inconclusive. Potency means the concentration at half of the fitted maximal effect.

CC(=O)c1sc(NC(=O)c2ccccc2F)nc1-c1ccccc1 was read as SMN2 splice enh 11µM*, FLuc modulator 12µM*, KinaseGlo FLuc -1%, NPC1 prom act 2.2µM*, ELG1 genotox -17% and Rab9 prom act 1.8µM*.
Screening Cn1cccc1CNC(=O)Nc1ccccc1 returned SMN2 splice enh inconclusive, FLuc modulator 19µM*, KinaseGlo FLuc 6%, NPC1 prom act 28%, ELG1 genotox inconclusive and Rab9 prom act inconclusive.
Screening CC1CCc2sc(C(=O)Nc3ccc(N4CCOCC4)cc3)cc2C1 (configuration not stated) returned SMN2 splice enh -27%, FLuc modulator inconclusive, KinaseGlo FLuc -1%, NPC1 prom act 5%, ELG1 genotox -7% and Rab9 prom act -2%.
Screening C#CCNC(=O)C1=C[C@@H](C2CCCCC2)C[C@@H](OCc2ccc(CO)cc2)O1 returned FLuc modulator 15µM*, NPC1 prom act 1%, ELG1 genotox 5% and Rab9 prom act -5%.
`COc1cccc(NC(=O)Nc2cc(C(=O)O)ccc2N2CC3CC(C2)c2cccc(=O)n2C3)c1` (configuration not stated) gave FLuc modulator 0%, NPC1 prom act -7%, ELG1 genotox 0% and Rab9 prom act -7%.
O=C(CSc1ncccc1-c1nc2ccccc2[nH]1)NC1CC1 was read as SMN2 splice enh 17%, FLuc modulator inconclusive, KinaseGlo FLuc -9%, NPC1 prom act 0%, ELG1 genotox 3% and Rab9 prom act -11%.
O=C(Nc1ccc2c(c1)OCCO2)C1CCN(c2ncccn2)CC1 was read as SMN2 splice enh 24%, FLuc modulator 15µM*, KinaseGlo FLuc -4%, NPC1 prom act 8%, ELG1 genotox inconclusive and Rab9 prom act 28%.
`CC(C)(C)c1ccc(-c2noc(CNC(=O)c3ccco3)n2)cc1` gave FLuc modulator 15µM*, NPC1 prom act 0%, ELG1 genotox 10% and Rab9 prom act 6%.
`O=C(OCc1ccccc1)N1CCCC1/C=C/CN1CCOCC1` (configuration not stated) gave SMN2 splice enh 12%, FLuc modulator 5%, KinaseGlo FLuc 0%, NPC1 prom act -4%, ELG1 genotox 0% and Rab9 prom act 0%.
COc1cc(C(=O)OCCCN(C)C)cc(OC)c1OC was read as FLuc modulator 3%, NPC1 prom act -2%, ELG1 genotox -1% and Rab9 prom act -6%.
O=C(CCc1ccccc1)Nc1cccnc1Cl was read as FLuc modulator -15%, NPC1 prom act 16%, ELG1 genotox 9% and Rab9 prom act 25%.
`O=C(CCNC(=O)c1ccccc1)NCc1ccccc1F` gave FLuc modulator 2.7µM*, NPC1 prom act 10%, ELG1 genotox 11% and Rab9 prom act 19%.
CN1C(=C2C(=O)OC(C)(C)OC2=O)Sc2ccccc21 was read as SMN2 splice enh 13%, FLuc modulator 15µM*, KinaseGlo FLuc -10%, NPC1 prom act 3.5µM*, ELG1 genotox inconclusive and Rab9 prom act 2.5µM*.
For Cc1cc(C(=O)Nc2ccc3c(c2)OCCO3)c(C)o1 the results were SMN2 splice enh 11µM*, FLuc modulator 7.6µM*, KinaseGlo FLuc -5%, NPC1 prom act inconclusive, ELG1 genotox 4.6µM* and Rab9 prom act 3.2µM*.
Cc1nc(N)sc1C(=O)N/N=C/c1ccccc1[N+](=O)[O-] was read as SMN2 splice enh 14µM*, FLuc modulator -6%, KinaseGlo FLuc -6%, NPC1 prom act 2.8µM*, ELG1 genotox 15% and Rab9 prom act 2µM*.
Cc1cccc(OCC(=O)Nc2nccs2)c1C was read as FLuc modulator 1.5µM*, NPC1 prom act 0.35µM*, ELG1 genotox 2.1µM* and Rab9 prom act 0.35µM*.
Screening CCOc1ccc2nc(NC(=O)CN3C(=O)C4CCCCC4C3=O)sc2c1 (configuration not stated) returned FLuc modulator 6µM*, NPC1 prom act 22%, ELG1 genotox 6% and Rab9 prom act 21%.
